Experimental data taken from PubChem BioAssay AID504848 (National Center for Advancing Translational Sciences (NCATS), 2011).
Screen size: about 2,300 compounds; about 1,400 (61%) were called active. About 29% were inconclusive and are not listed. The set was probably picked from earlier hits. This is one part of the list. Unmarked numbers belong to inactive results. Calls follow the shape of the dose curve; as a rule, active = well fitted inhibition curve with a large enough effect; inconclusive = small, poorly fitted or top-dose-only effect, or effect the other way; inactive = no such curve, though single readings can be large or run the other way.

Experiment: Confirmation screen for delayed death inhibitors of the malarial parasite plastid, 96 hour incubation; also: nearly all actives have a fitted effect of over 60% in size
Conditions: P. falciparum luciferase growth in erythrocytes; series mostly up to 28.7 µM; activity change, negative = inhibition: at the top concentration
In short: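 Two-generation (96 h, 37 C) exposure of P. falciparum carrying an integrated firefly luciferase reporter in erythrocytes, 0.1% parasitemia and 2% hematocrit final, Albumax-supplemented RPMI. Luminescence decrease measures growth inhibition.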
% is scaled to controls: 0 for no effect and ±100 for the full control effect; potency is read from the fitted curve at half-maximal effect.

Structure (SMILES)	Potency	activity change, negative = inhibition
CCN(CC)c1ccc(-c2sc(Nc3ccccc3)n[n+]2-c2ccc(F)cc2)cc1	12.6 µM (active)	–
O=C(O)C1CC=CCC1C(=O)Nc1ccc(S(=O)(=O)N2CCCc3ccccc32)cc1 (configuration not stated)	–	-19.2%
COc1ccc2c(ccc[n+]2CC(=O)c2ccccc2)c1	14.1 µM (active)	–
Cc1ccc(CNC(=O)COc2ccccc2-c2ccccc2)cc1	11.2 µM (active)	–
COc1cccc(/C=C2\SC(N3CCCC(C)C3)=NC2=O)c1OC (configuration not stated)	11.2 µM (active)	–
CCOC(=O)C1CCN(c2cc3c(cc2NC(=O)c2ccccc2Cl)n(C)c(=O)n3C)CC1	7.94 µM (active)	–
O=C(CCl)Nc1cccc(Oc2cnccn2)c1	3.55 µM (active)	–
O=C(NCC1CCCO1)c1ccc(Cn2c(=S)[nH]c3ccccc3c2=O)cc1 (configuration not stated)	14.1 µM (active)	–
CCO[C@H]1OC(C(=O)N2CCN(Cc3ccccc3)CC2)=C[C@@H](c2ccc(C(F)(F)F)cc2)[C@@H]1CCCO	3.16 µM (active)	–
COc1ccc(C(C)(C)C)cc1NC(=O)c1[nH]c(C)c(C(C)=O)c1C	4.47 µM (active)	–
Nc1ccc2nc(-c3ccc(-c4nc5ccc(N)cc5[nH]4)cc3)[nH]c2c1	5.62 µM (active)	–
CN(CC(=O)Nc1ccc(Cl)cc1)C(=O)Cc1c(F)cccc1Cl	10 µM (active)	–
O=C(OC[C@@H]1O[C@@](O)(COC(=O)c2cccnc2)[C@H](OC(=O)c2cccnc2)[C@H]1OC(=O)c1cccnc1)c1cccnc1	6.31 µM (active)	–
CCN1C(=O)[C@@H]2[C@@H](c3ccc(SC4CCCCC4)c(OC)c3)N3CCC[C@@]3(C(=O)OC)[C@@H]2C1=O	2.51 µM (active)	–
Cc1ccc(-c2nn(C(C)(C)C)c3ncnc(N)c23)cc1	5.01 µM (active)	–
CN(c1ccccc1)S(=O)(=O)c1ccc(NC(=O)c2nc(S(C)(=O)=O)ncc2Cl)cc1	–	19.4%
C(=N\N(c1ccccc1)c1ccccc1)/c1ccccn1	–	-39.2%
CCN(CC)C(=O)COc1coc(CN2CCN(c3ccccc3)CC2)cc1=O	7.94 µM (active)	–
O=S(=O)(c1ccc(Cl)c(Cl)c1)c1snnc1-c1ccccc1	7.94 µM (active)	–
O=C1c2ccccc2C(=Nc2ccccc2)C1c1cccc(Br)c1 (configuration not stated)	3.98 µM (active)	–
O=C(C1=C[C@@H](c2csc3ccccc23)C[C@@H](OCCCCO)O1)N1CCN(Cc2ccc3c(c2)OCO3)CC1	3.98 µM (active)	–
COc1ccc(Cl)cc1NC(=O)C(C)NC(c1ccccc1)c1ccccc1 (configuration not stated)	5.62 µM (active)	–
Cn1c(CCN2CCCCC2)nc2cc([N+](=O)[O-])ccc21	–	-17.4%

Structure (SMILES)	Potency	activity change, negative = inhibition
O=C(CN1CCCCC1)N/N=C/c1ccc(Cl)cc1	–	6.26%
Cc1ccc(NC(=O)C(=Cc2ccc(C(=O)O)cc2)C(=O)Nc2ccc(C)cc2C)c(C)c1	6.31 µM (active)	–
O=C(Nc1nnc(SCc2ccc(F)cc2)s1)c1ccccn1	2.82 µM (active)	–
COc1ccc(/C=C/C(=O)c2ccccc2)cc1Cn1nnc2ccccc21	6.31 µM (active)	–
O=C(Nc1ccccc1O)c1ccc([N+](=O)[O-])cc1	12.6 µM (active)	–
O=S(=O)(c1cccs1)N1CCN(c2ccnc3cc(Cl)ccc23)CC1	4.47 µM (active)	–
O=C(Nc1ccc(S(=O)(=O)N2CCOCC2)cc1)c1ccc([N+](=O)[O-])o1	3.55 µM (active)	–
Cc1ccccc1OCC(=O)NCCC1=CCCCC1	–	-19.1%
O=C(c1ccc(Br)cc1)C(CN1CCOCC1)c1ccccc1 (configuration not stated)	3.98 µM (active)	–
CCc1ccc(-c2cc(C)no2)cc1S(=O)(=O)NCc1ccco1	12.6 µM (active)	–
COc1ccccc1-c1coc2cc(OC(=O)N3CCOCC3)ccc2c1=O	–	-2.61%
CNC(=S)N(CCc1c(C)[nH]c2ccc(C)cc12)Cc1cc(OC)c(OC)c(OC)c1	11.2 µM (active)	–
N#CC(C#N)=C1C=CC=CN1/C(=C\c1ccco1)C(=O)c1ccc(Cl)cc1	15.8 µM (active)	–
O=C(c1ccc(CS(=O)c2ccccc2Cl)o1)N1CCCCCC1 (configuration not stated)	5.62 µM (active)	–
COc1ccc2c(C)c(CCC(=O)NC3CC3)c(=O)oc2c1C	3.55 µM (active)	–
CCCN1CCC(NC(=O)CC2C(=O)NCCN2Cc2cccc(OC)c2)CC1 (configuration not stated)	–	-2.53%
O=C(/C=C/c1cccnc1)/C=C/c1cccnc1	3.55 µM (active)	–
CCOC(=O)C1CCCN(Cc2ccc(OCc3ccccc3)c(OC)c2)C1 (configuration not stated)	10 µM (active)	–
Cc1ccc(CN2CCC(CNS(=O)(=O)c3ccc(-c4ccc(=O)[nH]n4)s3)CC2)cc1	5.01 µM (active)	–
COc1ccccc1OCC(=O)Nc1nc2c(s1)CCCC2	–	52.6%
Cc1ccc(S(=O)(=O)N2CCN(C(=O)CCc3c[nH]c4ccccc34)CC2)c(C)c1	14.1 µM (active)	–
CCOC(=O)c1c(-c2ccc(F)cc2)csc1NC(=O)c1c(-c2ccccc2)noc1C	7.08 µM (active)	–
COCCCNC(=O)c1cc2cc3cc(OC)ccc3nc2o1	2.24 µM (active)	–

Structure (SMILES)	Potency	activity change, negative = inhibition
N#CC1=C(N)Oc2n[nH]c(-c3cccnc3)c2C1c1ccc([N+](=O)[O-])o1 (configuration not stated)	15.8 µM (active)	–
COc1ccc(C)cc1S(=O)(=O)N1CCN(S(=O)(=O)c2cc(C(=O)O)ccc2C)CC1	8.91 µM (active)	–
O=C(COc1ccccc1Cl)NC(=S)N1CCc2ccccc21	14.1 µM (active)	–
CCOC(=O)c1c(C)c(-c2ccccc2)n(CC(=O)NCCCN(CC)CC)c1C	11.2 µM (active)	–
CC1(C)CCSC(/C=C/c2ccccc2)=N1	6.31 µM (active)	–
COc1ccc(CCC(C)N2CCC(Oc3ccc(C(=O)N4CCCC4)cc3)CC2)cc1 (configuration not stated)	10 µM (active)	–
CCOc1ccccc1CN1CCN(Cc2ccc3cccc(OC)c3n2)CC1CCO (configuration not stated)	12.6 µM (active)	–
O=C(NCCN1CCOCC1)c1ccc(Cl)c(S(=O)(=O)N2CCCCC2)c1	14.1 µM (active)	–
OC1(c2cccs2)CN(c2ccc(Cl)cc2)C2=[N+]1CCCC2 (configuration not stated)	6.31 µM (active)	–
CCOCCCNC(=S)N1CCN(c2nc(-c3ccccc3)cs2)CC1	12.6 µM (active)	–
Cc1ccc(C(=O)NCCc2nnc3ccc(SCC(=O)NCc4ccc(F)cc4)nn23)cc1	7.94 µM (active)	–
CC1CCCCC1NC(=O)/C(C#N)=C/C=C/c1ccccc1[N+](=O)[O-] (configuration not stated)	4.47 µM (active)	–
CN(CCC#N)C(=O)COC(=O)c1ccc2[nH]c3c(c2c1)CCCC3	–	-21.3%
Cc1ccc(Cl)cc1N1CCN(Cc2nc3c(c(=O)[nH]c(=O)n3C)n2CCc2ccccc2)CC1	3.98 µM (active)	–
O=C(Nc1ccc2c(c1)CCCN2C(=O)c1ccco1)c1cc([N+](=O)[O-])ccc1Cl	14.1 µM (active)	–
CCO[C@H]1OC(C(=O)N2CCN(Cc3ccc4c(c3)OCO4)CC2)=C[C@@H](c2ccc(C(F)(F)F)cc2)[C@@H]1CCCO	2 µM (active)	–
Cc1cc(=O)n2nc(N3CCC(C(=O)NCc4ccc(F)cc4)CC3)sc2n1	8.91 µM (active)	–
Cc1cc[n+]2cc(-c3cccc([N+](=O)[O-])c3)c(-c3cccc([N+](=O)[O-])c3)cc2c1	0.112 µM (active)	–
O=C(CCN1C(=O)C2CC=C(Cl)CC2C1=O)NCc1ccccc1 (configuration not stated)	–	-21.1%
CCN(CC)C(=O)C1CCCN(C(=O)c2cc(COc3ccc4ncccc4c3)on2)C1 (configuration not stated)	11.2 µM (active)	–
O=[N+]([O-])c1ccc(C[n+]2cccc3c4ccccc4ccc32)cc1	0.126 µM (active)	–
Cc1cc(C(C)(C)C)cc(C)c1CCNC(=O)c1c(C)noc1C	10 µM (active)	–
CCc1ccc(/C=C2\SC(=S)N(CCCC(=O)Nc3ccccc3C(=O)O)C2=O)cc1	15.8 µM (active)	–

Structure (SMILES)	Potency	activity change, negative = inhibition
COc1ccc2c(c1)c(CC(=O)Nc1nnc(C3CC3)s1)c(C)n2C(=O)c1ccc(Cl)cc1	10 µM (active)	–
c1csc(CNc2ncnc3nc[nH]c23)c1	15.8 µM (active)	–
COc1ccc(NC2CCCN(C(=O)CCc3ccncc3)C2)cc1OC (configuration not stated)	–	-18.3%
COc1cc(CN2CCN(Cc3c[nH]c4ccccc34)CC2CCO)cc(OC)c1 (configuration not stated)	12.6 µM (active)	–
Cc1ccc(-c2nn(-c3ccccc3)cc2CC(=S)N2CCOCC2)cc1	12.6 µM (active)	–
CCn1c2ccccc2c2cc(/C=N/n3cn[nH]c3=S)ccc21	6.31 µM (active)	–
COc1ccc(/C=C/C(=O)c2ccc([N+](=O)[O-])o2)cc1OC	11.2 µM (active)	–
CC(=O)NCCC(=O)Nc1cc(S(=O)(=O)N2CCOCC2)ccc1Oc1ccccc1	10 µM (active)	–
Cc1cccc(N2CCN(S(=O)(=O)c3ccc4c(c3)NC(=O)CO4)CC2)c1C	11.2 µM (active)	–
COc1cccc([C@@H]2Oc3ccc(OC)cc3C(=O)[C@H]2O)c1	7.08 µM (active)	–
CCOC(=O)C1CCN(C(=O)C(=O)Nc2ccc3nc4n(c(=O)c3c2)CCCCC4)CC1	7.08 µM (active)	–
COc1ccccc1CCNC(=O)CCn1nc(C)c2c(C)n(-c3ccccc3)nc2c1=O	7.94 µM (active)	–
CC(C)N=C(NS(=O)(=O)c1ccccc1)C(Cl)(Cl)Cl	4.47 µM (active)	–
O=C(/C=C/c1ccc(Cl)c(Cl)c1)NCCCn1ccnc1	12.6 µM (active)	–
CCN(C(=O)c1cc2c(=O)n3ccccc3nc2n1CCCOC)C1CCCCC1	10 µM (active)	–
C#CCOCCOCCOCCNc1nc(N2CCN(C(=O)Cn3cc(CC(C)O)nn3)CC2)nc(N2CCN(C(=O)[C@H](C)n3cc(CCCN=C(N)N)nn3)CC2)n1 (some centres not stated)	15.8 µM (active)	–
COc1ccc(/C=C/C(=O)c2ccc(NS(=O)(=O)c3ccc(C)cc3)cc2)cc1O	7.08 µM (active)	–
COC(=O)C1=C(C)N(CC2CC2)C(=NCc2cc(OC)c(OC)c(OC)c2)N[C@H]1c1ccccc1	11.2 µM (active)	–
Cc1[nH]c2ccccc2c1/C=N/NC(=O)CNC(=O)Cc1ccccc1	–	-7.72%
Cc1ccc(S(=O)(=O)N2CCN(C(=O)c3cc(S(=O)(=O)N(C)C)ccc3N3CCCC3)CC2)c(C)c1	8.91 µM (active)	–
O=C1c2cc(F)ccc2-n2c1nc1ccccc1c2=O	0.158 µM (active)	–
CC(=O)c1cccc(NC(=O)CSc2ccc(-c3sc(C)nc3C)nn2)c1	12.6 µM (active)	–
Cc1ccc(NC2=C/C(=N\S(=O)(=O)c3cccs3)c3ccccc3C2=O)c(C)c1	0.0708 µM (active)	–
